About 13,000 (3.2%) of roughly 400,000 compounds were called active. A call without a number means that no potency is given here. Roughly 18% stayed inconclusive and do not appear here. Calls follow the shape of the dose curve; as a rule, active = well fitted cell-killing curve with a large enough effect; inconclusive = small, poorly fitted or top-dose-only effect, or effect the other way; inactive = flat fitted curve, though single readings scatter. The full list was thinned out, with actives kept by preference.
assay: qHTS assay for MDR1-selective chemotherapeutics: Primary screen using the drug-selected MDR subline cells KB-V1; conditions: KB-V1 MDR cells viability, CellTiter-Glo, 72 h; series mostly up to 46.1 µM; also: nearly all actives have a fitted effect of over 60% in size
How it was run: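 Cytotoxicity via CellTiter-Glo luminescence after 72 h compound exposure at 37 degrees C. Cells: drug-selected KB-V1 line, DMEM phenol-red free plus 10% FBS. Compounds tested at multiple concentrations; normalized data fitted to concentration-effect curves.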
Potency is read from the fitted curve at half-maximal effect.

| SMILES | Potency |
| --- | --- |
| O=C(O)C(c1ccccc1)N1C(=O)/C(=C\c2ccc(-c3cccc(Cl)c3)o2)SC1=S (stereo not given) | inactive |
| NC(Cc1ccc(F)cc1)c1csc(Nc2nncc3ccccc23)n1 (stereo not given) | inactive |
| O=C(c1ncn2c1c(=O)[nH]c1ccccc12)N1CCc2ccccc2C1 | inactive |
| CCCC(=O)N1CCC1(C)C(=O)NCc1ccc(SC)cc1 (stereo not given) | inactive |
| COc1ccc(C(C(O)C(=O)c2c[nH]c3ccccc23)N2CCN(c3ccccc3)CC2)cc1 (stereo not given) | inactive |
| CN(CC(=O)Nc1cccc(F)c1)C(=O)C1=COCCO1 | inactive |
| Oc1c(CN2CCCC2)cc(COCc2ccccc2)c2cccnc12 | 20.6 µM (active) |
| CC(C)(C)C(=O)Nc1cccc(-c2ccc[nH]2)n1 | 16.4 µM (active) |
| CCC(=O)Nc1sc(C(=O)Nc2ccccc2)c(C)c1C(=O)OC | inactive |
| CCOC(=O)C1CCCN(C(=O)c2ccc(C)c(F)c2)CC1 (stereo not given) | inactive |
| Cc1ccc(S(=O)(=O)N2CCN(C(=O)CCC(=O)NC3CCCc4ccccc43)CC2)cc1 (stereo not given) | 23.1 µM (active) |
| COc1ccc(CSc2nnnn2-c2ccc(C(=O)O)cc2)cc1 | inactive |
| Cn1c(=O)c2c(-c3ccccc3Br)n(Cc3ccccc3)cc2n(C)c1=O | inactive |
| COc1cc(OC)c2c(c1)OC(=O)CC2c1cc(OC)c(OC)c(OC)c1 (stereo not given) | inactive |
| COc1ccc(Sc2ccc(NC(=O)c3cccc(Cl)c3)cc2C#N)cc1 | inactive |
| O=C(Nc1nnc(C2CC2)s1)c1cc(Cl)sc1Cl | inactive |
| CC(=O)Nc1ccc(-c2ccnc3c2CC(C(=O)NC(C)C)O3)cc1 (stereo not given) | inactive |
| O=C(CCNC(=O)c1ccccc1Cl)NCc1ccco1 | inactive |
| CCCc1nc2ccccc2n1C(C)C(=O)NC(C)(C)C (stereo not given) | inactive |
| CCOc1cc(N2CCOCC2)c(OCC)cc1NC(=O)c1ccc(C)s1 | inactive |
| CCOC(=O)c1cc2cc(C)ccc2[nH]1 | inactive |
| Cc1nc2ccccc2c2oc(C(=O)NCCCN3CCC(C)CC3)cc12 | inactive |
| COc1ccc2[nH]c3c(C)c4cc[n+](C)cc4c(C)c3c2c1 | inactive |
| CCN(Cc1ccncc1)C(=S)Nc1ccccc1C | inactive |
| CCCCNC(=O)c1nc(C2CCN(S(=O)(=O)c3ccc(F)c(F)c3)CC2)oc1-c1cccc(C(F)(F)F)c1 | inactive |
| NC(=O)Nc1ccc(/C=C/c2ccnc3ccccc23)cc1 | inactive |
| Cc1nc2ccccn2c(=O)c1NC(=O)c1ccc(Br)o1 | inactive |

| SMILES | Potency |
| --- | --- |
| Cc1cc(C)c2sc(NC(=O)c3ccc(S(=O)(=O)N4CCCC4)cc3)nc2c1 | inactive |
| Nc1ncnc2c1ncn2[C@@H]1O[C@H](C(=O)NS(=O)(=O)c2c(Cl)nc3sccn23)[C@@H](O)[C@H]1O | inactive |
| O=C(CSc1nc2ccccc2c(=O)n1-c1ccc(F)cc1)NC1CC1 | inactive |
| Cn1cnc(S(=O)(=O)N2C[C@@H](O)COC[C@@H]3O[C@H](CC(=O)NC4CCC4)CC[C@H]32)c1 | inactive |
| O=C(Nc1cc2ccccc2oc1=O)C1CCCCC1 | inactive |
| CCS(=O)(=O)N1Cc2ccccc2CC1C(=O)Nc1ccc(OC)cc1OC (stereo not given) | inactive |
| COc1ccc(-c2cc3c(c4c2ccn4C)C2CCC3C2)cn1 (stereo not given) | inactive |
| CCOC(=O)c1[nH]c(C)c(C(=O)OCC(=O)N2c3ccccc3CC2C)c1C (stereo not given) | 2.06 µM (active) |
| CCOC(=O)N1C(=O)C[C@](Sc2ccc(C)cc2)(C(=O)OC)[C@H]1c1ccccc1 | inactive |
| O=c1[nH][nH]c2c1[C@H](c1ccc(Cl)cc1)O[C@H](CCc1ccccc1)C2 | inactive |
| O=C(NC1CCCCCCC1)c1cccs1 | inactive |
| CCN1C(=O)[C@H]2[C@@H](c3ccc(C(F)(F)F)cc3)N[C@]3(CCCN(Cc4ccc(Br)cc4)C3=O)[C@H]2C1=O | inactive |
| Cc1ccc2nc(NC(=O)C3CCN(S(=O)(=O)c4ccc5c(c4)oc(=O)n5C)CC3)sc2c1 | inactive |
| Cc1ccc(NC(=O)CSc2nc(CSc3ccc(C)cc3)cc(=O)[nH]2)cc1 | inactive |
| CC(C)(C)c1ccc(C(=O)Nc2ccc3c(c2)CCCN3C(=O)c2cccs2)cc1 | 20.6 µM (active) |
| NCCCCC(C(=O)O)N(C(=O)OCc1ccccc1)C(=O)OCc1ccccc1 (stereo not given) | inactive |
| Cc1cc(C(=O)OCC(=O)NCc2ccco2)c(C)n1-c1ccccc1 | 2.59 µM (active) |
| COC(=O)[C@@]12C[C@@H](CC(=O)NCCCCc3ccccc3)C(=O)N(CCc3ccc(OC)c(OC)c3)C1=CCC(C)(C)C2 | 16.4 µM (active) |
| Cc1ccc(/C=N/NC(=O)COc2ccccc2-c2ccccc2)cc1 | 1.03 µM (active) |
| COc1ccccc1CNC(=O)c1ccc(N(C)S(=O)(=O)c2ccc(C)cc2)cc1 | inactive |
| COCCn1c(CN(Cc2ccccc2)Cc2ccccc2)nc2c1c(=O)n(C)c(=O)n2C | inactive |
| CCCNC(=O)C1(C)CCCN(C(=O)c2cccc(OC(C)=O)c2C)C1 (stereo not given) | inactive |
| CCOc1ccccc1NC(=S)C(=C([O-])c1ccc2c(c1)OCCO2)[n+]1ccc(CC)cc1 | inactive |
| CCN(CC)S(=O)(=O)c1ccc2c(c1)c(=O)c(C(=O)N1CCN(c3cccc(Cl)c3)CC1)cn2C | inactive |
| Cc1cccc(N(CC(O)CN(C)C)S(=O)(=O)c2ccccc2)c1 (stereo not given) | inactive |
| CCN(CC)C(=O)C1=C(C)N(Cc2ccccc2)C(=O)C(CC(=O)NC(c2ccccc2)c2ccccc2)C1 (stereo not given) | inactive |
| CC1(C(=O)NCc2ccc3c(c2)OCO3)CCN1C(=O)Cc1cccc2ccccc12 (stereo not given) | inactive |

| SMILES | Potency |
| --- | --- |
| CCc1ccc(OCCCn2c(CCCNC(=O)C3CCCCC3)nc3ccccc32)cc1 | inactive |
| COCC(C)n1c(SCc2ccc(C(=O)OC)o2)nc2ccccc2c1=O (stereo not given) | inactive |
| CC(C)Sc1oc(-c2cccs2)nc1S(=O)(=O)c1ccc(Cl)cc1 | inactive |
| OC(c1ccc(F)cc1)c1ncc(-c2cccc(C(F)(F)F)c2)[nH]1 (stereo not given) | inactive |
| Cc1cccc(N2CCN(Cc3c(C)n(C)n(-c4ccccc4)c3=O)CC2)c1C | 18.4 µM (active) |
| CCCN(CC(=O)NC(=O)NC1CCCCC1)CC(=O)Nc1cc(Cl)ccc1Cl | 4.11 µM (active) |
| C[C@H](CO)N1C[C@H](C)[C@@H](CN(C)S(=O)(=O)c2ccc(Oc3ccccc3)cc2)OCc2cn(nn2)CCCC1=O | inactive |
| CCN(CC(=O)Nc1ccc(OC)cc1)C(=O)c1ccc(=O)n(Cc2ccccc2)n1 | 18.4 µM (active) |
| CCOc1ccccc1N(CC)C(=O)c1cc2ccc3cccnc3c2[nH]1 | inactive |
| O=C1CC[C@@H](C(=O)N2CSC[C@@H]2C(=O)Nc2ccc(C(F)(F)F)cc2)N1 | inactive |
| Cc1cc(C)cc(NS(=O)(=O)c2ccc(Oc3ncc(C(F)(F)F)cc3Cl)cc2)c1 | 16.4 µM (active) |
| CC(=NCc1ccco1)c1c(C(F)(F)F)[nH]n(-c2nc3ccccc3s2)c1=O | 9.2 µM (active) |
| Cc1ccccc1S(=O)(=O)NC(=O)C1(C)CCN1C(=O)Cc1ccc(Cl)cc1Cl (stereo not given) | inactive |
| c1ccc(-c2nc(NCc3ccco3)c3ccccc3n2)cc1 | 23.1 µM (active) |
| COc1cccc(CNC(=O)CCC2CCCN(C(=O)c3cc(C)[nH]n3)C2)c1 (stereo not given) | inactive |
| C[C@@H]1Cn2cnc(C(=O)Nc3ccc(CNC(=O)OC(C)(C)C)cc3)c2C(=O)N1 | inactive |
| CCOc1cc(N2CCOCC2)c(OCC)cc1NC(=O)COc1cccc(Cl)c1 | inactive |
| CC(C)c1ccc(CC(=O)N2CCC2(C)C(=O)NS(=O)(=O)c2ccc(C(C)(C)C)cc2)cc1 (stereo not given) | inactive |
| COC(=O)C1NN=C(C(=O)c2ccc(Br)cc2)C1c1cccc(Br)c1 (stereo not given) | 23.1 µM (active) |
| Cc1cc(Cl)ccc1-c1nc(NCCN(C)C)nc2ccsc12 | inactive |
| O=C(OCc1cc(=O)n2nc(C3CC3)sc2n1)c1ccccc1Cl | inactive |
| Cc1cccc(-c2nc(SCC(=O)Nc3cc(C)on3)c3c(=O)n(C)c(=O)n(C)c3n2)c1 | inactive |
| Cc1ccc(F)cc1NC(=O)N1CCCN(c2ccc(C(F)(F)F)cn2)CC1 | 20.6 µM (active) |
| O=S1(=O)CC(N2CCC(Cc3ccccc3)CC2)CN1Cc1ccccc1 (stereo not given) | inactive |
| CCn1c(Cc2ccc(OC)cc2)nnc1SCC(=O)Nc1ccc(N2CCOCC2)cc1 | inactive |
| CC(C)S(=O)(=O)c1csc(NC(=O)Nc2ccc(Cl)cc2)c1Cl | 20.6 µM (active) |
| Cc1ccc(NC(=O)Nc2nnc(-c3ccncc3)s2)cc1 | inactive |

| SMILES | Potency |
| --- | --- |
| CCCC(=O)N1CCC1(C)C(=O)NS(=O)(=O)c1ccc(Cl)cc1 (stereo not given) | inactive |
| CC1(C)CC(=O)C=C(c2ccc(COC(=O)c3cc(F)cc(F)c3)cc2)C1=O | inactive |
| Cc1cc(=O)oc2cc(OCC3CC(c4ccccc4Cl)=NO3)ccc12 (stereo not given) | 1.16 µM (active) |
| CCCCCc1c(C)nc(N2CCN(Cc3ccc4c(c3)OCO4)CC2)[nH]c1=O | inactive |
| CCc1ccc(NC(=O)c2nn(-c3ccc(C)cc3)c(=O)n(C)c2=O)cc1 | inactive |
| Cc1ccccc1C#CC1=CC(=O)CC(C)(C)C1 | inactive |
| CCOC(=O)c1cnc(SCC(=O)NCc2ccco2)nc1N | inactive |
| Cc1nnc(SCC(=O)N2CCN(c3ccccc3)CC2)n1-c1ccccc1 | inactive |
| O=C(Nc1ccc(N2CCOCC2)cc1)c1cccc2c(-c3ccc(F)c(F)c3)coc12 | inactive |
| CN=c1scc(-c2cc(OC)ccc2OC)n1/N=C/c1c(C)[nH]c2ccccc12 | inactive |
| CCOc1ccc2nc(N3CCCC(C(=O)Nc4cc(C)ccc4C)C3)sc2c1 (stereo not given) | inactive |
| COc1ccccc1N=Cc1c(O)c2ccccc2oc1=O | inactive |
| COc1ccc(N=Cc2c(O)[nH]c3ccccc23)cc1OC | 6.51 µM (active) |
| CCNC(=O)C1(C)CCCN(C(=O)c2c(C)noc2C)C1 (stereo not given) | inactive |
| CCOc1ccc2[nH]c(=O)c(CN(Cc3nnnn3Cc3ccccc3)CC3CCCO3)cc2c1 (stereo not given) | inactive |
| C=CCNC(=O)CSc1nc2scc(-c3ccco3)c2c(=O)n1CC=C | inactive |
| Cc1nc2sc(C)c(C)n2c(=O)c1S(=O)(=O)NCCc1ccc(Cl)cc1 | inactive |
| COC(=O)[C@]12CCCCC=C1N(Cc1ccccc1)C(=O)[C@H](CC(=O)NCc1ccc(C)o1)C2 | inactive |
| CCCOc1ccccc1C1CC(=O)Nc2cc3c(cc21)OCO3 (stereo not given) | 4.61 µM (active) |
| Cc1cccc(N2CCN(S(=O)(=O)c3ccc4[nH]c5c(c4c3)CCCCC5)CC2)c1C | inactive |
| COc1ccc(C(=O)N[C@H](C(=O)NCc2ccccc2)C(C)C)cc1 | inactive |
| COC(=O)c1ccccc1N=NNc1ccc([N+](=O)[O-])cc1 | inactive |
| CCOC(=O)C1CCN(C(=O)c2ccc3c(=O)n4nc(Nc5ccccc5CC)sc4nc3c2)CC1 | inactive |
| O=C(c1c(F)cccc1F)N1CCN(S(=O)(=O)c2ccc3c(c2)OCCO3)CC1 | inactive |

Source: PubChem BioAssay AID1347076 (National Center for Advancing Translational Sciences (NCATS), 2019)
